The source of these data is PubChem BioAssay AID2284347 (EPA ToxCast).

Results filed as inconclusive are left out. Active and inactive are the calls of the source. How the source made its calls: active means hit-call score of the fitted dose curve at least 0.9, where 1 is the maximum; inconclusive means response in the unintended direction; inactive means score below 0.9.

The subject of the test is rainbow trout Peroxisome Proliferator-activated Receptor alpha (PPARa), gene 110490141. Nature of the test: ATG_rtPPARa_EcoTox2: Attagene TRANS-FACTORIAL EcoTox-2 HepG2 Assay for rainbow trout Peroxisome Proliferator-activated Receptor alpha (PPARa). As for the experimental part:
ATG_EcoTox2 is a cell-based, multiplexed assay created by modifying the existing Attagene TRANS-FACTORIAL system to include a panel of nuclear receptors from some or all the following species: human (Homo sapiens), african clawed frog (Xenopus laevis), rainbow trout (Oncorhynchus mykiss), japanese medaka (Oryzias latipes), and zebrafish (Danio rerio). The ECOTOX2-FACTORIAL format uses HepG2, a human liver cell line, with measurements taken at 24 hours after chemical dosing in a 24-well plate. ATG_rtPPARa_EcoTox2 is one of 29 assay components calculated in the ATG_EcoTox2 assay. It is designed to make measurements of mRNA induction, a form of inducible reporter, as detected with fluorescence intensity signals by Reverse transcription polymerase chain reaction (RT-PCR) and Capillary electrophoresis technology.The assay endpoint […] was analyzed in the positive analysis fitting direction relative to DMSO as the negative control and baseline of activity. Using a type of inducible reporter, measures of mRNA for gain-of-signal activity can be used to understand the reporter gene at the transcription factor-level as they relate to the gene PPARa. Furthermore, this assay endpoint can be referred to as a primary readout, because this assay has produced multiple assay endpoints where this one serves a reporter gene function. To generalize the intended target to other relatable targets, this assay endpoint is annotated to the nuclear receptor intended target family, where the subfamily is non-steroidal.
Human liver HepG2 cells are transiently transfected with multiple reporter transcription units (MRTUs) in 6-well plates using FuGene 6 reagent (Roche; 3 ml FuGene/1 mg DNA). The MRTU constructs are regulated by a cis-regulating element (promoter). Each RTU expresses a GAL4-UAS that regulates the transcription of a nearby target reporter gene sequence. A major difference between the CIS and TRANS system is that in CIS activities of endogenous TFs are measured, whereas the TRANS assay evaluates changes in activities of exogenous, chimeric NR-Gal4 proteins. […] At the end of 24 hour incubation, total RNA was isolated using TriZol reagent (Invitrogen). The isolated RNA is then reverse-transcribed using oligo(dT) primer and Mo-MLV reverse transcriptase (Invitrogen) with DNAse I (Ambion) treatment for 30 min. The one-tenth of the produced cDNA was amplified by PCR using Taq DNA polymerase (Invitrogen) and two reporter sequence-specific primers. The PCR products were fluorescently labeled by primer extension with 6-arboxyfluorescein (6-FAM) 5'-labeled reporter sequence-specific primer (2 min at 95 C, 20 s at 68 C and 10 min at 72 C) and these products were digested with 5U of HpaI (New England Biolabs) for 2h at 37 C. The fragments were purified using Qiaquick PCR columns (Qiagen), analyzed on an ABI 3130xL genetic analyzer (Applied Biosystems) with peak positions identified by using a set of X-rhodamine (ROX)-labeled MapMarker1000 molecular weight standards (BioVentures). The raw capillary electrophoresis data was processed using Attagraph software (Attagene).
As for `CC(c1cc2ccccc2s1)N(O)C(N)=O` (configuration not stated), the compound was classed as inactive.
Regarding `CC(C)(Oc1ccc(CCNC(=O)c2ccc(Cl)cc2)cc1)C(=O)O`, the concentration at half-maximal activity (AC50) was 41.3 µM (active).
Consider `CC(C)OC(=O)C(C)(C)Oc1ccc(C(=O)c2ccc(Cl)cc2)cc1`, for which the compound was called inactive.
`Cc1cccc(Nc2cc(Cl)nc(SCC(=O)O)n2)c1C`: the AC50 was 25 µM (active).
With `CC(C)(Oc1ccc(C2CC2(Cl)Cl)cc1)C(=O)O` (configuration not stated), the half-maximal activity concentration (AC50) was 75.3 µM (active).
Turning to `C[C@]12C=CC(=O)C=C1CC[C@@H]1[C@@H]2C(=O)C[C@@]2(C)[C@H]1CC[C@]2(O)C(=O)CO`, the result was inactive.
For `CN(CCOc1ccc(CC2SC(=O)NC2=O)cc1)c1ccccn1` (configuration not stated), the concentration at half-maximal activity (AC50) was 6.15 µM (active).
As for `Cc1ccc(C)c(OCCCC(C)(C)C(=O)O)c1`, the AC50 was 10.4 µM (active).
As for `C=C(c1ccc(C(=O)O)cc1)c1cc2c(cc1C)C(C)(C)CCC2(C)C`, the compound was called inactive.
For the compound `C[C@@H]1C[C@H]2[C@@H]3CCC4=CC(=O)C=C[C@]4(C)[C@@]3(F)[C@@H](O)C[C@]2(C)[C@@]1(O)C(=O)COP(=O)(O)O`, the call was inactive.
Take `CC(C)(Oc1ccc(Cl)cc1)C(=O)O`: the compound was called inactive.
With `Cc1nc(-c2ccc(C(F)(F)F)cc2)sc1C(=O)NCc1ccc(OC(C)(C)C(=O)O)cc1`, the AC50 was 0.0823 µM (active).

By AC50 is commonly meant the midpoint of the concentration-response curve, whichever way the signal moves.
